± gives the standard deviation of the averaged measurements. Over roughly 25,000 sequences, “ln(normalized median fluorescence intensity)” has its median near 8.9; the highest 2% begin near 10. Shown is part of a subset that was picked to be rich in the highest values.

The text below walks through data of the supplement of paper PMC11417369.

In this test the test system is PfAP2-LT AP2 domain (GST-tagged). Kind of test: gcPBM binding intensity (ln(normalized median fluorescence intensity)); higher = stronger DNA binding. An outline of the steps:
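In this array assay, P. falciparum DNA-binding domains with a GST tag, expressed in E. coli, were applied for 1 h to primer-extended double-stranded 36-bp intergenic genomic probes and negative controls on an Agilent 4 × 180k array. Bound protein was visualised with Alexa488 anti-GST antibody at 488 nm. Binding intensity is the highest Masliner-normalised natural-log median intensity across replicate spots of either probe orientation.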
For the sequence “GACGACTATATTAATTGTACTCAATTTAAGCATAAT [XGTACX_site2750]”, the “gcPBM binding intensity (ln)” value was 8.72 ± 0.35.
In the case of “GAATACACCACGCACACACACTTGAGAAAAAATAAA [CACACA_site7747]” it was 9.66 ± 0.47; in that of “ATTTATATATATGTATGTACGTATGTGTGTATATGT [XGTACX_site7587]”, 9.36 ± 0.35.
In the case of “CATAAATACATACATACACACATATTTATATTTATA [CACACA_site7071]” it was 9.16 ± 0.4; in that of “ATGGACATTTTATAAATCACAATGGATATTTTATAA [CACACA_negctrl_site1830]”, 8.41 ± 0.42.
Under “GTAAATTATATAACAAATAAAAATGTACATATATAT [CACACA_negctrl_site408]” stands 8.88 ± 0.46.
Regarding “ACAATAAAAATTTATGCATGTGAATTGAAAAAAAAA [TGCATGCA_site1037]”, the “gcPBM binding intensity (ln)” value stood at 8.72 ± 0.48.
In the case of “AAAAAAAAAAAAAACACACACAACACCCATACCTTA [CACACA_site3621]” it was 9.79 ± 0.057; in that of “GATAAATCATATATAACACACATATGAATATTACAA [CACACA_site1321]”, 8.98 ± 0.35; in that of “AAAAAAAAAAAAAACACACACACAATAGTATATAAA [CACACA_site957]”, 9.55 ± 0.43.
Under TACCAATAAATGAAGGTGCGTGCTTGCCTTTGCTAT stands 8.95 ± 0.31; under “ATAAAAATATATGAAACACACAGTTTCTATAAGAAA [CACACA_site4156]”, 8.68 ± 0.47; under “AACAGACATACATACACACATACATACAGACATACA [CACACA_site1942]”, 9.64 ± 0.45.
In the case of “TATAAAAGGAAACACACACACATATATATATATATA [CACACA_site939]” it was 10.2 ± 0.32; in that of “TATACAGATAAATACACACACACATATATATATATA [CACACA_site4845]”, 10.3 ± 0.25.
For the sequence “AAATTTGGCAAACACACACACACACCCACACCCACA [CACACA_site8095]”, the “gcPBM binding intensity (ln)” value was found to be 10.4 ± 0.19.
Under “CATATAAATAGACACACACACACATATAAATAAATA [CACACA_site7156]” stands 10.1 ± 0.4.
In the case of “CACATACAGACATACACACATACACATATACGCATA [CACACA_site1745]” it was 9.61 ± 0.36; in that of “ATAATTGTTTCTTTCTCCTTTTTATTTCATTTTAAA [CACACA_negctrl_site964]”, 8.68 ± 0.41.
On to “TTATAATAAAATGAATATATATAATTTAAAATATTT [CACACA_negctrl_site1651]”, for which the “gcPBM binding intensity (ln)” value turned out to be 8.27 ± 0.54.
In the case of “ACCTGAAGAGTCAAACGTACAAATATTATAAAATGA [XGTACX_site3188]” it was 8.77 ± 0.59; in that of “TATACACATATATAAACACACAAAAAAAAAAAAAAA [CACACA_site7041]”, 8.88 ± 0.49.
In the case of “AATGTAGGTTTATTTACACACAAATATAGATATATA [CACACA_site6825]” it was 8.96 ± 0.4; in that of “TTTGTTTTTAATTTCGCACACACCTTGTGGAAAAAA [CACACA_site577]”, 8.98 ± 0.3.
In the case of “TAAAAAATAAAAATTGCACACTAAAAAATTACGCAC [CACACA_site9129]” it was 8.76 ± 0.41.
As for “ATTTTAACCAATTATTGTACTTGGTTATTCTTTTTT [XGTACX_site7453]”, the “gcPBM binding intensity (ln)” value is 8.94 ± 0.45.
In the case of “AATATAAGCAAATACACACACACATATATATATATA [CACACA_site3805]” it was 10.29 ± 0.035; in that of “ATAAATACTAGGCACACACACATATATATATATATA [CACACA_site2080]”, 10.4 ± 0.014.
As for “CAAAAGGATAGGCACACACACACACCGATATATATA [CACACA_site8685]”, the “gcPBM binding intensity (ln)” value was found to be 10.1 ± 0.21.
For “AACATATTAATGTACACACACCCACGCACAAACAAA [CACACA_site7320]”, the “gcPBM binding intensity (ln)” value was determined as 9.765 ± 0.092.
In the case of “AAATGTACAGGACGCACACACATATTTATATTTATA [CACACA_site7689]” it was 9.53 ± 0.3; in that of “TATAACATAAAACACACACACATACATACACAAAAA [CACACA_site1804]”, 10.1 ± 0.15; in that of “AAAAAAAACAGACACACACACAAATATATAAAAATA [CACACA_site1172]”, 9.94 ± 0.35.
In the case of “AACACATACAAACACACACACAAAAAAAAAAAAAAA [CACACA_site393]” it was 9.65 ± 0.49; in that of “TACAGACTAAAATACACACACACACGCACATATATA [CACACA_site7875]”, 10.2 ± 0.18; in that of “TTTTTAAAAAAGATAAGCGAAAGAATTAATTTTTAA [GTGCAC_negctrl_site197]”, 8.13 ± 0.52.
“TTAATGTAGAGAAAATGTACATTTTATTAAAACAAT [XGTACX_site6376]”: the “gcPBM binding intensity (ln)” value was 8.76 ± 0.47.
Regarding “TTACAAAAAAATAATTGTACATACAATTTCTGTTAT [XGTACX_site877]”, the “gcPBM binding intensity (ln)” value worked out at 8.71 ± 0.45.
Turning to “TATCAAAAAAAAAGTAGTACGATAATAGTTTCCCAA [XGTACX_site1812]”, the “gcPBM binding intensity (ln)” value stood at 8.73 ± 0.4.
For the sequence “AGCTCGGAAAAATTAGCATGCAAAAAAAAAAAAAAA [TGCATGCA_site658]”, the “gcPBM binding intensity (ln)” value came out at 8.59 ± 0.58.
Under “TGCACAGACGGACACACACACAACTAAAAAATAATG [CACACA_site5424]” stands 9.69 ± 0.61.
In the case of “TTAAAGCACCCATGCACACACACAAGGGAAAAGAAA [CACACA_site4289]” it was 9.49 ± 0.4; in that of “TTTTCTATATAGTGTTGTACATTATTGTGTAAAAAT [XGTACX_site3223]”, 8.7 ± 0.46.
Under TTTTGTTATTAGAGGGTGCTTATAATGAACTCCTAC stands 8.65 ± 0.49; under GTGTAATGCTTATCGGTGCATATATATATATATATA, 10.13 ± 0.021.
Consider “CACACCACCAACAAAAGTACATACATATATATATAT [XGTACX_site5781]”, for which the “gcPBM binding intensity (ln)” value was determined as 9.65 ± 0.14.
With “TTATTATTATGATTATTATGATGATTATACAACTGT [TGCATGCA_negctrl_site241]”, the “gcPBM binding intensity (ln)” value worked out at 8.85 ± 0.35.
Under “TATAAATATACAAAGGTGCATAAAAAGTTATGTTTT [GTGCAC_site9832]” stands 8.72 ± 0.44; under “AAGAGAAATGGGCACACACACACATATTATAGATAT [CACACA_site6828]”, 9.8 ± 0.21; under “AAAAAAAAAAAACACACACACATAGACCTCCAATAG [CACACA_site3562]”, 9.77 ± 0.25.
In the case of “AAAAATTTGGCATACACACACACACGCACACGCACA [CACACA_site6422]” it was 10.2 ± 0.21; in that of “ATAAGAAAAGGACACACACACAAAAAAAAAAAAAAA [CACACA_site7351]”, 9.48 ± 0.51; in that of “ATAATTATATTTAGTGGTACTACTTTTGATAATTAG [XGTACX_site6562]”, 8.63 ± 0.42.
In the case of “TATTTTTATATATAATCACACATTGGAATGTTCTAA [CACACA_site5540]” it was 8.67 ± 0.44; in that of “AAAATGAACAAACACACACACATATATATATATATA [CACACA_site2403]”, 10.27 ± 0.057; in that of “CACAGACACGGACACACACACATATATAATATATAT [CACACA_site4495]”, 9.87 ± 0.42.
As to “CAAACATTTTAATGTACACACACCCACAGACAAACA [CACACA_site5522]”, the “gcPBM binding intensity (ln)” value was 9.57 ± 0.13.
